# From the supplement of paper PMC6555819
# Key:
# Assay in all cases: PBM binding z-score (relative to random genomic background probes); higher = stronger binding; sequences stand for … in GC…GCGATTGACAGCGTAGAATGAAGG
# [1] = tested on: FXR:RXRa (NR concentration 270 nM, RXRa partner concentration 90 nM)
# Outline: (§1)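 Binding z-scores were set against random background probes. The data came from custom Agilent 4×180K protein-binding microarrays carrying double-stranded probes with 34-nt variable regions, incubated 1 h with ligand-free nuclear receptor dimers. Partner-specific antibodies detected binding, and scanned fluorescence was regression-normalized.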
# [2] = tested on: LXRa:RXRa (NR concentration 270 nM, RXRa partner concentration 90 nM)
# Outline: as §1
# [3] = tested on: LXRa homodimer (NR concentration 270 nM)
# Outline: as §1
# [4] = tested on: LXRb:RXRa (NR concentration 270 nM, RXRa partner concentration 90 nM)
# Outline: as §1
# [5] = tested on: LXRb homodimer (NR concentration 270 nM)
# Outline: as §1
# [6] = tested on: PPARa:RXRa (NR concentration 270 nM, RXRa partner concentration 90 nM)
# Outline: as §1
# [7] = tested on: PPARg:RXRa (NR concentration 180 nM, RXRa partner concentration 90 nM)
# Outline: as §1
# [8] = tested on: PPARg:RXRa 270nM:90nM, anti-RXR (NR concentration 270 nM, RXRa partner concentration 90 nM)
# Outline: as §1
# [9] = tested on: PPARg:RXRa 30nM:10nM, anti-RXR (NR concentration 30 nM, RXRa partner concentration 10 nM)
# Outline: as §1
# [10] = tested on: PPARg:RXRa 90nM:30nM, anti-RXR (NR concentration 90 nM, RXRa partner concentration 30 nM)
# Outline: as §1
# [11] = tested on: PPARg:RXRa DBDmut IVT, anti-RXR (DBD mutation: RXRa K156A/R161A, NR concentration 270 nM, RXRa partner concentration 90 nM)
# Outline: as §1
# [12] = tested on: PPARg:RXRa IVT, anti-PPARg (NR concentration 270 nM, RXRa partner concentration 90 nM)
# Outline: as §1
# [13] = tested on: PPARg DBDmut:RXRa IVT, anti-PPARg (DBD mutation: PPARg1 K132A/R137A, NR concentration 270 nM, RXRa partner concentration 90 nM)
# Outline: as §1
# [14] = tested on: PPARg DBDmut IVT, anti-PPARg (DBD mutation: PPARg1 K132A/R137A, NR concentration 270 nM)
# Outline: as §1
# [15] = tested on: PPARg homodimer (NR concentration 180 nM)
# Outline: as §1
# [16] = tested on: PXR:RXRa (NR concentration 270 nM, RXRa partner concentration 90 nM)
# Outline: as §1
# [17] = tested on: PXR homodimer (NR concentration 270 nM)
# Outline: as §1
# [18] = tested on: RARa:RXR (NR concentration 270 nM, RXRa partner concentration 90 nM)
# Outline: as §1
# [19] = tested on: RARa homodimer (NR concentration 270 nM)
# Outline: as §1
# [20] = tested on: RARb:RXRa (NR concentration 270 nM, RXRa partner concentration 90 nM)
# Outline: as §1
Sequence,PBM binding z-score [1],PBM binding z-score [2],PBM binding z-score [3],PBM binding z-score [4],PBM binding z-score [5],PBM binding z-score [6],PBM binding z-score [7],PBM binding z-score [8],PBM binding z-score [9],PBM binding z-score [10],PBM binding z-score [11],PBM binding z-score [12],PBM binding z-score [13],PBM binding z-score [14],PBM binding z-score [15],PBM binding z-score [16],PBM binding z-score [17],PBM binding z-score [18],PBM binding z-score [19],PBM binding z-score [20]
CAAACTAGGCCAAGAGGTCAAAGTCCGCTTCCCG,5.17,5.51,4.77,4.72,1.13,5.68,6.86,6.66,5.68,6.63,6.71,6.57,1.38,0.62,2.87,5.62,1.75,6.34,1.51,4.2
GCTAGTTCGTCAGTAAAAGGTCACACACCGGTCG,3.31,4.47,4.75,4.05,0.683,4.56,1.96,3.56,1.55,3.22,0.269,1.84,0.221,0.516,5.83,5.56,1.64,6.4,3.07,4.08
CGTTCAAGGTCAGCAGGTCAGTGAAAGCGACGTG,6.5,4.34,0.93,3.38,0.134,5.37,5.07,5.47,1.95,4.09,3.85,4.34,0.78,0.144,2.98,4.06,1.14,5.42,1.55,5.54
CATACTAGGTCAAGAGGTCAAAGTCCGCTTCCCG,7.24,6.42,7.38,5.6,2.49,6.35,8.96,7.68,5.59,7.65,7.37,7.69,4.46,2.98,5.59,6.4,2.53,7.53,3.07,5.67
AAAGACAGGTGAGTGAAGGTAACTCAGCTGGACG,0.449,0.399,-0.509,-0.0849,-0.324,0.472,0.63,0.239,-0.273,0.0365,0.772,0.948,0.86,-0.373,0.59,-0.0597,0.232,0.219,0.262,0.715
CAAACTAGGTCAAGGTCAACGTCGGTTTGTGCCA,6.57,5.33,3.32,4.35,0.922,6.21,9.59,8.11,6.56,8.58,8.4,8.81,6.29,2.23,4.73,5.27,1.97,5.42,2.12,5.36
TCTGCTAGGGCAGTTGGTCAGCTAACGAGCTGCC,-0.253,-0.634,-0.708,-0.857,-0.624,-0.359,-0.953,0.135,0.729,0.414,1.38,0.996,-0.206,-0.384,-0.702,-0.671,-0.958,-0.138,-1.3,1.14
ATATGTAGGTTATCGGGTCATTCACTTTGCGCAT,3.3,3.17,2.13,3.23,1.51,5.02,7.09,6.26,3.66,5.87,7.73,7.65,4.35,2.87,2.48,3.44,1.07,4.15,2.17,2.64
ATATGTAGGTTATTGGGTCATTCAGTTTGCGCAT,2.82,3.05,2.1,2.62,1.34,5.16,8.04,6.41,3.93,5.9,7.67,8.16,4.52,3.64,4.1,3.06,4.6,3.36,2.83,2.5
CCTATTAGTTGACCATAAGGGAAACCGAAGCTCG,0.0135,0.118,0.818,0.349,0.904,0.126,0.419,0.639,0.332,0.381,0.672,0.217,0.925,1.02,2.22,0.326,0.761,0.517,2.53,0.497
GCTAGCAGGCCATTTGGGTCCCTCAATGACGGGC,-0.228,-0.686,-0.879,-1.21,-1.22,-0.512,-0.133,-0.261,-0.743,-0.708,-0.0266,-0.343,-1.53,-1.41,-1.41,-0.687,-1.15,-0.731,-1.25,-0.116
CCTACTGGGCCATTCAGAGGTCATTGAACATATG,2.73,4.42,6.32,4.04,0.612,4.06,2.51,3.47,1.18,2.51,4.56,4.39,0.0817,-0.464,3.64,5.2,3.45,5.13,1.15,3.23
GCTCGGAGGACAAGGTCAGTGCTTTGTCCGTAGA,1.54,1.23,-0.17,1.09,-0.53,1.94,0.00556,1.33,-0.784,0.326,-0.0896,0.926,-1.08,-0.85,0.917,1.43,-0.565,1.37,-1.15,3.46
CTACCAAGGTGAACACGGTCGTTGATTACTATTC,0.926,0.679,0.219,1.01,-0.319,1.35,0.647,0.659,-0.147,0.147,2.72,2.43,0.613,-0.0431,0.251,0.292,0.00892,0.57,0.749,1.88
ACAGACAGGCGATGAAGGTAACTCAGGCTATCAT,-0.05,-0.309,-0.155,-0.384,-0.145,-0.503,0.721,-0.326,0.0512,-0.438,-0.645,-0.444,-0.214,0.247,0.743,-0.467,0.0486,-0.431,-0.0743,-0.249
GCTTACGGGACAAAGGTTATAGCATGAATAGAAT,1.23,1.56,0.265,2.04,-0.135,4.42,7.78,7.39,6.27,8.27,1.28,3.13,0.314,1.06,1.03,1.57,0.222,2.59,0.238,1.81
TCTTGTAGATCAACAGGAGGGTAAGAAAGATCGA,0.289,0.24,-0.818,0.0772,-0.238,0.374,-0.102,1.06,2.25,1.7,1.73,0.871,0.452,0.0976,-0.361,0.00133,-0.381,-0.112,0.0256,0.107
CGTCCAATGTCATAGGAGGTCAGTGAAGACAGAT,3.22,4.74,1.21,2.36,0.0659,2.66,0.938,0.958,0.0922,0.565,0.186,1.95,0.476,0.254,1.72,3.91,0.941,2.69,0.765,2.9
CAAACTTGGTCAAAGGTCAAAGTCGAGCCAACCA,6.18,6.18,4.48,5.67,2.36,6.84,11.5,10,10.4,11.2,3.33,6.48,1.57,0.873,4.08,6.01,1.58,7.69,1.5,5.11
CGAACGAGGGCATGAGTTTATAGCAAATGCCGAT,0.448,0.306,-0.244,0.294,-1.03,1.43,1.45,1.38,0.138,0.962,3.26,2.5,0.366,-0.357,0.413,1.65,1.18,0.678,-0.149,2.11
AATACAGGGTTATCGTAGGCCAGAGTACGCACAG,1.75,5.85,0.204,2.68,0.3,2.55,1.75,1.35,0.668,0.954,0.539,1.12,0.626,0.739,0.97,1.59,-0.0696,1.79,0.276,1.3
ATATGTAGGTTAGCTGGGGTCTTTCAGACTAGGC,1.74,0.766,0.231,1.6,0.737,2.65,2.84,2.65,0.594,1.91,6.49,5.47,0.793,0.845,0.937,1.68,0.227,0.915,0.444,0.946
ACTAGCAGGCCAACTTTGGGTCACTCAAACAAAG,0.261,0.66,0.362,0.931,-0.445,1.53,0.543,0.901,-0.236,0.471,1.25,1.4,0.153,-0.0474,0.721,0.676,-0.281,1.52,-0.417,1.74
CGAACTAGGTCATCCAGGACAGTTAATACATTGA,4.18,2.59,0.501,2.29,0.155,4.77,7.57,6.32,3.81,5.9,7.93,8.11,4.57,2.72,2.19,2.02,1.63,2.6,1.19,3.72
AATACAGGGTCATCGTAGGCCAGATTACGCACAG,7.31,6.79,2.75,4.95,1.56,5.92,6.61,6.1,3.14,4.89,2.88,4.16,2.1,1.86,3.02,5.14,0.561,5.6,0.954,4.27
GCGACCGGGGCATCAGCAGGTTACCATAACTTAA,0.256,0.277,-0.271,0.643,-0.263,1.17,0.512,-0.0952,-0.743,-0.899,0.0389,0.384,-1.59,-1.19,0.373,0.411,-0.173,0.981,-0.42,1.3
CGTCCAAGGTCCAGGTCAGTGAAAGAGACTCGAA,0.579,0.595,0.0341,0.462,-0.914,1.17,0.0886,0.162,-0.651,-0.258,0.342,0.512,-0.921,-0.937,0.811,0.618,-0.111,0.904,0.0146,2.52
GCGACTGGGGCATCAGCAGGATACCATAACTTAA,-0.587,-0.962,-0.678,-0.508,-0.969,0.0763,0.883,0.422,-0.491,-0.212,3.9,2.61,-1.01,-0.959,-0.175,-0.691,-0.304,-0.475,-0.756,0.233
CGAACGAGGGCTTGAGTTGATAGCAAATGCCGAT,-0.357,-0.589,-0.512,-0.688,-0.924,-0.425,0.25,-0.478,-0.548,-0.639,0.359,-0.447,-0.831,-1.02,-0.915,-0.245,-0.409,-0.285,-0.522,-0.252
